PMK inhibit – S. pneumoniae PMK inhibition; purified PMK, PK/LDH-coupled NADH absorbance 340 nm; inhibition, % at 10 µM; 0.49% of 65,000 active; AID 539;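 active = top-ranked compounds by inhibition in the single 10 µM screen, taking a fixed number of the strongest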;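 also: 0% = full reaction with DMSO carrier and 100% = background rate without enzyme reaction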
DPM-DC inhibit – S. pneumoniae DPM-DC inhibition; purified DPM-DC, PK/LDH coupled NADH fluorescence; calls only at 10 µM; 0.49% of 65,000 active; AID 556;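 active = the 320 compounds with the highest percent inhibition in the single-dose primary screen, excluding strongly autofluorescent ones, cut at about 32% in these data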;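 also: kinetic rate of NADH fluorescence loss reporting ADP formed by the decarboxylase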
NADH coupling – inhibitors of enzymes used to reach an NAD/NADH endpoint | IC50, µM (doses to about 10 µM), for the others: top-dose inhibition | 0.02% of 65,000 active | coupled PK/LDH NADH assays, four targets | AID 774;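 active = single-dose screening hits from any of four coupled enzyme assays that gave an IC50 when retested across doses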;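 also: the DPM-DC format reads NADH fluorescence rather than 340 nm absorbance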
Abs 340nm – absorbance at 340 nm; compound absorbance at 340 nm, fold over control; fold change at 10 µM; 65,000 tested, under 10 active;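 active = at 10 µM dose, initial 340 nm absorbance at least 2 fold that of control wells; inactive = change under 2 fold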;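 also: initial absorbance extrapolated from kinetic A340 decline of NADH oxidation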
MK inhibit – S. pneumoniae mevalonate kinase inhibition | purified MK, PK/LDH-coupled NADH absorbance 340 nm | inhibition, % at 10 µM | 0.48% of 65,000 active | AID 555;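 active = ranked among the strongest by inhibition in the single 10 µM screen, a fixed top-ranked set picked for dose follow-up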
Fluor 339 460 – intrinsic fluorescence of library compounds, ex339/em460 – biochemical, MLSMR library, data from DPM-DC assay, artefact control, profiling panel | compound autofluorescence, ex339/em460 nm, NADH buffer; hits give high values; 1 = no-compound wells, NADH background | fluorescence fold increase at 10 µM | 5.5% of 65,000 active | AID 709;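 active = at 10 µM, mean starting fluorescence two-fold or more over control wells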;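 also: signal is the first read of a kinetic run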
* hit, by the source's call; i = inactive; . = not tested or not shown. An excerpt weighted towards active compounds, which were near 6.5% of everything screened.

SMILES | PMK inhibit | DPM-DC inhibit | NADH coupling | Abs 340nm | MK inhibit | Fluor 339 460
CCc1cc2c3c(c(=O)oc2cc1OC)CCCC3 | 11.0 | . | 7.0% | 1.08 | 2.0 | 3.79*
CCc1ccc2[nH]c(=O)c(CN(CCCN3CCOCC3)C(=O)Nc3ccc(Cl)cc3)cc2c1 | 10.0 | i | 4.0% | 0.99 | 3.0 | 1.22
O=C(CN1CCC(NC(=O)Nc2ccccc2-c2ccccc2)CC1)NCc1ccco1 | 6.0 | i | 2.0% | 1.01 | 0.0 | 1.08
CCOc1cc(CN2CCN(c3ccc(C(C)=O)cc3)CC2)ccc1OC | 0.0 | i | 15.0% | 1.17 | 44.0* | 1.1
Cc1ccc(-c2cc(C(F)F)n3ncc(C(=O)N4CCN5CCCC5C4)c3n2)cc1 (stereo not drawn) | 1.0 | i | 5.0% | 1.1 | 0.0 | 1.79
Cn1nc(C(=O)Nc2c(-c3ccccc3)nc3sccn23)c2ccccc2c1=O | 11.0 | i | 6.0% | 1.02 | 7.0 | 1.01
CCOC(=O)c1cc2c(=O)n3cccc(C)c3nc2n(Cc2cccnc2)c1=N | 0.0 | . | 3.0% | 1.03 | 6.0 | 2.25*
Fc1cccc(Nc2ncnc3c2cnn3-c2ccccc2)c1 | 6.0 | i | 3.0% | 1.02 | 6.0 | 1.53
CCN1CCN(c2cc(C)c3cc(NC(=O)Cc4ccc(OC)c(OC)c4)ccc3n2)CC1 | 0.0 | . | 1.0% | 1.1 | 2.0 | 2.1*
CCN(CC)c1ccc(C(=S)N2CCN(c3ccccc3)CC2)cc1 | 12.0 | i | 5.0% | 1 | 2.0 | 1.12
CCc1cc(C(=O)Cc2ccc(F)cc2)c(O)cc1O | 4.0 | i | 4.0% | 1.1 | 6.0 | 1.04
CCCCC(=O)Nc1cccc(-c2nn3c(C)nnc3s2)c1 | 4.0 | i | 5.0% | 1.05 | 11.0 | 1.08
O=c1oc2c(CN3CCOCC3)c(O)ccc2c2c1CCCC2 | 15.0 | . | 12.0% | 1.12 | 8.0 | 3.79*
CCOC(=O)Nc1nnc(-c2ccccc2OC)s1 | 12.0 | . | 2.0% | 1.02 | 6.0 | 2.77*
COc1cccc2sc(=NC(=O)c3ccc(S(=O)(=O)N4CCOCC4)cc3)n(C)c12 | 14.0 | i | 15.0% | 1.02 | 0.0 | 3.07*
CCNc1ccc2c(Cl)cc(=O)oc2c1 | 0.0 | . | 1.0% | 1.02 | i | 2.94*
CCOC(=O)Nc1ccc2c(c1)N(C(=O)N(CC)CC)c1ccccc1CC2 | 9.0 | i | 3.0% | 1.04 | 0.0 | 1.14
COc1cc2c(cc1OC)-c1cc(NC3CCCCCC3)nc(=O)n1CC2 | 9.0 | . | 9.0% | 1.12 | 8.0 | 3.28*
CCOC(=O)C1CCCN(Cc2ccccc2C)C1 (stereo not drawn) | 0.0 | i | 14.0% | 1.08 | 42.0* | 1.11
c1ccc(-c2oc3ncnc(NCCCn4ccnc4)c3c2-c2ccccc2)cc1 | 16.0 | . | 8.0% | 1.06 | 0.0 | 3.66*
O=c1n(Cc2ccccc2)c2cc(Cl)cnc2n1Cc1ccccc1 | 0.0 | i | 4.0% | 1.02 | 6.0 | 2.81*
CCOC(=O)c1cc2c(=O)n3cccc(C)c3nc2n(CCOC)c1=NC(=O)c1ccncc1 | 11.0 | i | 6.0% | 0.98 | 4.0 | 2.02*
Brc1c(OCCOCCn2cncn2)ccc2ccccc12 | 4.0 | i | 3.0% | 1.03 | 5.0 | 1.08
Cc1cnn(-c2ccc3nnc(-c4ccc(Br)cc4)n3n2)c1 | 22.0 | i | 11.0% | 1.09 | 3.0 | 1.56
CC(C)Sc1nc(NCc2ccco2)c2c3c(sc2n1)COC(C)(C)C3 | 0.0 | . | 3.0% | 1.06 | 5.0 | 2.03*
SMILES | PMK inhibit | DPM-DC inhibit | NADH coupling | Abs 340nm | MK inhibit | Fluor 339 460
COc1ccc2[nH]c(=O)c(CN(CCN3CCCC3)C(=O)Nc3ccccc3Cl)cc2c1 | 4.0 | i | 12.0% | 1.01 | 6.0 | 3.22*
CCCn1nnc(NC(=O)c2cc(Br)cc(Br)c2OC)n1 | 3.0 | i | 3.0% | 1.01 | 5.0 | 1.1
COCCn1c(N)c(C(=O)NCc2cccs2)c2nc3ccccc3nc21 | 8.0 | . | 6.0% | 1.05 | 4.0 | 3.68*
Cc1sc2nc3c(C(=O)N4CCN(c5ncccn5)CC4)cccn3c(=O)c2c1C | 11.0 | i | 4.0% | 1.09 | 1.0 | 1.19
O=C(c1nc2nc(-c3ccccc3)cc(C(F)(F)F)n2n1)N1CCOCC1 | 20.0 | i | 10.0% | 1.09 | 0.0 | 1.49
Cc1cc(-c2cc(-c3ccc(Cl)cc3)nc(N)c2C#N)co1 | 4.0 | . | 11.0% | 1 | 17.0 | 2.29*
CCC(=O)Nc1cccc(-c2nc3ccccc3o2)c1 | 3.0 | i | 1.0% | 1.05 | 0.0 | 1.16
Cc1ccc(C(=O)C2CCN(CC(=O)Nc3ccc4c(c3)OCCO4)CC2)cc1 | 16.0 | i | 5.0% | 0.99 | 0.0 | 1.05
OC1CN=C2C=CC=CN2C1 (stereo not drawn) | 9.0 | i | 13.0% | 1.03 | 4.0 | 2.25*
CCn1cc(C(=O)O)c(=O)c2cc(F)c(N3CCN(C(=O)Nc4ccccc4)CC3)cc21 | 0.0 | i | 4.0% | 1.04 | 0.0 | 1.73
Cc1cc(-c2ccccc2)n2ncc(C#N)c2n1 | 11.0 | . | 9.0% | 1.11 | 7.0 | 2.11*
CCOc1ccc2oc(-c3ccccc3)c(C(=O)O)c2c1 | 11.0 | . | 8.0% | 1.05 | 5.0 | 3.88*
COc1ccc(Cn2c(C)nc3oc4cc(OC)ccc4c(=O)c3c2=O)cc1 | 0.0 | i | 2.0% | 1.05 | 6.0 | 1.12
N#Cc1nc(COc2ccccc2)oc1N1CCN(c2cccc(Cl)c2)CC1 | 1.0 | i | 0.0% | 1.07 | 0.0 | 1.1
Cc1nc2c(-c3ccccc3)c(C)nn2c(C)c1CCC(=O)NCc1ccco1 | 8.0 | i | 4.0% | 0.99 | 8.0 | 1.03
Clc1ccc(C(c2nnnn2C2CCCC2)N2CCN(Cc3ccncc3)CC2)cc1 (stereo not drawn) | 25.0* | i | 8.0% | 1.01 | 0.0 | 1.08
CCCCCCNS(=O)(=O)c1nc2nc(C)cc(C)n2n1 | 0.0 | i | 1.0% | 1.04 | 4.0 | 1.03
Cc1nc2oc(C(=O)c3ccccc3)c(N)c2c2c1COC(C)(C)C2 | 0.0 | i | 5.0% | 1.16 | 6.0 | 1.19
Cc1cccc(-n2nc3c(c2NC(=O)CCC2CCCCC2)CS(=O)C3)c1C (stereo not drawn) | 0.0 | i | 2.0% | 0.99 | 2.0 | 1.07
O=C(Nc1nnc(-c2ccc3c(c2)CCCC3)o1)C1COc2ccccc2O1 (stereo not drawn) | 10.0 | i | 4.0% | 1.03 | 0.0 | 1.1
COCCCn1c2nc3ccccc3nc2c2c(=O)n(CC3CCCO3)cnc21 (stereo not drawn) | 0.0 | . | 7.0% | 1.12 | 13.0 | 2.32*
O=C(CN1C(=O)C2CC=CCC2C1=O)Nc1ccc(S(=O)(=O)NC2=NCCCCC2)cc1 (stereo not drawn) | 0.0 | i | 1.0% | 1.02 | 4.0 | 1.12
Cn1nc(-c2ccc(Cl)cc2)c2cc(C(=O)NCCCN3CCCC3)sc21 | 6.0 | . | 6.0% | 1.12 | 6.0 | 2.13*

Screens as filed in PubChem BioAssay.
